# Source: PubChem (National Center for Advancing Translational Sciences (NCATS))
# The list is not random: actives were taken first. Their share in the collection is about 1.1%.
# HTT aggregate – reduces HttQ103-GFP aggregates in PC12 cells; PC12 HttQ103-GFP aggregates, Acumen cytometry, 40 h; Potency, µM (top dose mostly 46.1 µM), inactives show at the highest dose activity change, negative = inhibition, most hits filed as inhibitors; 220,000 tested, 1.1% active; AID 1688; further: on the % scale 0 is the no-effect control and ±100 the full control effect; nearly all actives have a fitted effect of over 60% in size
#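 Using laser scanning cytometry, GFP-positive aggregates were counted after lysis of PC12 cells induced with 100 nM tebufenozide to express HTT exon 1 Q103–GFP. Compounds were tested in titration.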
# IDH1 R132H inh – human IDH1 R132H inhibition. Potency, µM (doses to about 76.6 µM), inactives show at the highest dose activity change, negative = inhibition, actives largely listed as inhibitors. 390,000 tested, 0.093% active. AID 602179. IDH1-R132H enzyme, NADPH consumption, diaphorase/resazurin fluorescence; further: on the % scale 0 is the no-effect control and ±100 the full control effect; nearly all actives have a fitted effect of over 65% in size
# Target sequence (O75874 whole entry R132H, stated change not applied): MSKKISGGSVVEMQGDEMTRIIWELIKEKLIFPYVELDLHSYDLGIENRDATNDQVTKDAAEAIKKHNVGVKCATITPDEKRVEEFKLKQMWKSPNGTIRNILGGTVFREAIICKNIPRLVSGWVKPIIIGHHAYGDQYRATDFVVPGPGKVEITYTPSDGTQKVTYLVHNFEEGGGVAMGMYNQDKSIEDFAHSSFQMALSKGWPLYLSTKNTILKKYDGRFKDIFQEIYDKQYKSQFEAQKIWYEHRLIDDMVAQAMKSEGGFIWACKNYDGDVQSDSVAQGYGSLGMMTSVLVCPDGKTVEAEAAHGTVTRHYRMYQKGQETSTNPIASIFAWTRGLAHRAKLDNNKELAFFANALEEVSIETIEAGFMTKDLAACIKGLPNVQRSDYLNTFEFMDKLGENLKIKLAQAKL
#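 IDH1-R132H (0.5 ug/mL) preincubated 30 min with compound, then NADPH (0.016 mM) and alpha-KG (2 mM) added; 80 min at RT, pH 7.5. Remaining NADPH coupled via diaphorase/resazurin to fluorescence (540/590 nm); concentration-response curves normalized to no-enzyme control.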
# NPSR antag – blocks cAMP signaling of the human neuropeptide S receptor | Q6W5P4 | CHO-NPSR cells, cAMP TR-FRET, antagonist mode | Potency, µM (titrated, usually from 38.3 µM), inactives show at the top dose activity change, negative = inhibition, most hits filed as inhibitors | 220,000 tested, 1% active | AID 1461; further: on the % scale 0 is the no-effect control and ±100 the full control effect; nearly all actives have a fitted effect of over 50% in size
# HTT cytoprotect – protects HTT-Q103 PC12 cells, measured by ATP; 230,000 tested, 0.14% active; Potency, µM (doses to about 56.4 µM), without a hit: cytoprotection (ATP increase), usual class: activators; AID 1471; PC12 HTT-Q103 induced, cytoprotection, ATP luminescence, 40 h; further: % of control where 0% means no effect; nearly all actives have a fitted effect of over 45% in size
#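 Quantitative HTS on tebufenozide-induced (100 nM) PC12 cells expressing HTTQ103 exon 1–GFP; compounds tested as a concentration series; survival measured via cellular ATP.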
# A-T KAP1 phos – potential ataxia-telangiectasia treatment; 320,000 tested, 0.19% active; F2112 A-T fibroblasts, KAP-1 phosphorylation AlphaLISA; neocarzinostatin DNA damage 30 min before lysis; Potency, µM (titrated, usually from 57.5 µM), for the others: at the highest dose activation, usual class: activators; further: % of control where 0% means no effect; nearly all actives have a fitted effect of over 45% in size
#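 ATM-like activity read as KAP-1 phosphorylation via AlphaLISA donor/acceptor antibody pairs after lysis and 6 hr at 25C. Cells were ATM-null patient fibroblasts (F2112, hTERT), dosed 60 min, then exposed to the DSB inducer NCS for 30 min.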
# * hit, by the source's call; ? = inconclusive; . = no result shown; [ ] = dose if it differs, or a comment. The call rests on the fitted dose curve; in most records, active means well fitted curve in the direction sought with a large enough effect; inconclusive means small, poorly fitted or top-dose-only effect, or another doubt; inactive means no such curve, though single readings can be large; an effect the other way counts as inactive or inconclusive. Potency means the concentration at half of the fitted maximal effect.
SMILES,HTT aggregate,IDH1 R132H inh,NPSR antag,HTT cytoprotect,A-T KAP1 phos
CCCCCc1ccc(OCCC[n+]2ccccc2)c(CCCCC)c1,3.2µM*,5%,-58%,-96%[10 µM],9%
O=C(c1ccc(Cl)c(Cl)c1)N1CCC(O)(CN2CCOCC2)CC1,7%,0%,1%,-16%,1%
COc1ccc(CS(=O)(=O)/C(Cl)=C(/Cl)C(=O)Nc2ccc(OC)nc2)cc1,?,5%,6.3µM*,-26%[10 µM],.
O=C(/C=C/c1cccs1)Nc1nc(-c2ccccc2)cs1,35µM*,-2%,-17%[46.1 µM],-21%[10 µM],-3%
COc1ccc(-c2cc(C(F)F)nn2-c2ccc(S(N)(=O)=O)cc2)cc1F,8%,.,.,8.9µM*,.
CCN(CC)CCOc1ccc(/C(=C(/Cl)c2ccccc2)c2ccccc2)cc1,?,9%,10µM*,-77%,-5%
COc1ccc(NS(=O)(=O)c2ccc(OC)c3ccccc23)cn1,18µM*,16%,-15%[46.1 µM],-23%,.
O=S(=O)(O)c1cc(N=[N+]([O-])c2cc(S(=O)(=O)O)c3ccccc3c2)cc2ccccc12,.,.,.,10%[10 µM],.
COC(=O)C1=C(C(=O)OC)[C@@H]2N(Cc3ccccc3)c3ccccc3[C@@]23C[C@@H](C(=O)OC)N(S(=O)(=O)c2ccc(C#N)cc2)C3=N1,.,.,.,4%[10 µM],.
COc1ccc(C(Cl)=C(c2ccc(OC)cc2)c2ccc(OC)cc2)cc1,-1%,-7%,7.9µM*,-27%,.
COc1ccc(Cl)cc1NC(=S)NN1CCOCC1,-3%,0%,-3%,4%[10 µM],2%
Cc1cccc(NC(=O)COC(=O)c2cc(C)oc2C)c1,13µM*,-3%,5%,15%,2%
CN1CCN(c2ccnc(-c3ccc(N(C)C)cc3)n2)CC1,.,.,.,-48%,.
COC(=O)c1ccc(OC)c(Cn2c(=O)n(-c3cccc(Cl)c3)c(=O)c3c4c(sc32)CN(C(C)=O)CC4)c1,.,-8%,.,.,.
CC1=CC(C)(C)n2c(O)c(N=N)c3c(C)ccc1c32,-29%[9.22 µM],17%,-39%,-28%[10 µM],32µM*
CC1(C)O[C@@H]2C[C@H]3[C@@H]4CCC5=CC(=O)C=C[C@]5(C)[C@H]4C(O)C[C@]3(C)[C@]2(C(=O)CO)O1 (some centres not stated),11%,.,.,10%,.
Cc1nn(-c2ccccc2)c(Cl)c1C(=O)OC(C)C(=O)NC(=O)NC1CCCCC1 (configuration not stated),11µM*,4%,-15%[46.1 µM],-56%,.
CCN1CCN(Cc2ccc(NC(=O)c3ccc(C)c(NC(=O)c4nccnc4N)c3)cc2C(F)(F)F)CC1,2.8µM*,21%,-4%,4%[10 µM],?
CC(=O)Nc1ccc(Nc2c3c4c(cccc4n(C)c2=O)C(=O)c2ccccc2-3)cc1,-29%,5%,-15%,-5%[10 µM],0%
O=C(CCc1ccccc1)n1nc(-c2ccccc2)nc1NCc1ccco1,25µM*,3%,-12%[46.1 µM],6%[10 µM],-3%
CC(C)(C)NC(=S)NNC(=O)c1cccc(Br)c1,11µM*,2%,-36%,-141%,-4%
CCCCN1/C(=C/c2ccc3ccccc3[n+]2CC)Sc2ccccc21,2.5µM*,-5%,-51%,-59%[10 µM],-4%
N=c1c(S(=O)(=O)c2ccc(Br)cc2)cc2c(=O)n3ccccc3nc2n1C1CCCC1,.,-6%,.,.,-4%
CCOC(=O)c1sc(NC(=O)c2c(-c3ccccc3)c(-c3ccccc3)nn(C)c2=O)nc1C,.,-15%,.,.,.
CCc1ccc2c(c1)/C(=C/C(=O)c1cccs1)C(=O)N2,?,8%,10µM*,-1%,-11%
SMILES,HTT aggregate,IDH1 R132H inh,NPSR antag,HTT cytoprotect,A-T KAP1 phos
c1ccc2cc(NCNc3ccc4ccccc4c3)ccc2c1,.,.,.,-13%[10 µM],.
O=C(Cn1nnc(-c2ccc(Cl)cc2)n1)NC(=O)NC1CCCC1,.,-3%,.,.,.
N#CC(C#N)=C1C=CC=CN1/C(=C\c1ccccc1Cl)C(=O)c1ccccc1,?,-6%,7.9µM*,.,?
C/C=C/C=C/C=O,.,.,.,3%,.
COc1ccc(OC)c(C2C=C(C34CC5CC(CC(C5)C3)C4)NC(=S)N2)c1 (configuration not stated),?,6%,-38%,27%[10 µM],-13%
Oc1c(I)cc(Cl)c2cccnc12,10µM*,15%,-13%,-235%,-24%
O=C(O)c1ccc(C2CCCCC2)cn1,3.2µM*,-1%,-1%[46.1 µM],-43%,-2%
COCC(=O)N1c2nc(C(C)C)nn2C2(CCCCC2)[C@@H]2CCCC[C@@H]21,.,4%,.,.,.
Cc1cc(C)c(NC(=O)CCCn2c(C)c3cnn(-c4ccccc4)c(=O)c3c2C)c(C)c1,.,-1%,.,.,.
CC(=O)c1ccc(N=C2C(=O)Nc3ccccc32)cc1,.,26µM*,.,.,-1%
Cc1c(Cl)cccc1NC(=O)c1cc(-c2ccc(O)cc2)on1,.,.,.,-13%,.
CCCCN1C(=O)/C(=C/C=C2\N(C)c3ccccc3C2(C)C)SC1=S,13µM*,.,-9%[46.1 µM],-34%,-3%
O=[N+]([O-])c1ccc(Sc2cccc3cccnc23)c([N+](=O)[O-])c1,?,44%,3.2µM*,?,11%
O=C(Nc1ccc(Cl)cc1)Nc1nc(-c2sccc2Br)cs1,-17%,3%,-16%[46.1 µM],-58%,12%
Cc1ccc(CSc2ncc(Cl)c(C(=O)NCCc3ccc(S(N)(=O)=O)cc3)n2)cc1,.,-14%,.,.,.
CCCC1=NN2C(=N)/C(=C\c3cc(C)n(-c4cccc(C)c4)c3C)C(=O)N=C2S1,13%,6%,-55%,.,5%
Cc1c(N/N=C(\C#N)C(=O)c2ccc(Cl)cc2)c(=O)n(-c2ccccc2)n1C,-1%,-9%,-32%,-34%[10 µM],.
C[n+]1ccc(/C=C/c2ccccc2O)c2ccccc21,?,10%,13µM*,-29%,-2%
NC1=C(O)C(=O)[C@H](c2c[nH]c3ccc(OCc4ccccc4)cc23)O1,.,.,.,-20%[10 µM],.
C=C1CCC2[C@](C)(CO)[C@H](O)CC[C@@]2(C)[C@@H]1C/C=C1\C(=O)OC[C@H]1O (some centres not stated),.,0%,.,.,13%
COc1ccccc1CNS(=O)(=O)c1ccc2c(c1)NC(=O)C(C)C(=O)N2 (configuration not stated),.,35%,.,.,.
COc1ccc(Cl)c(N2CCN(CCCNC(=O)Nc3ccc(C)cc3)CC2)c1,35µM*,-3%,-6%[46.1 µM],-35%,-2%
